# Data as given in PubChem BioAssay AID1508600 (Functional Genomics Laboratory (NCATS/FGL), 2020).
# Out of some 53,000 sequences screened, about 3,700 (7%) were called active. This is one part of a sample in which actives are shown more often than they occur.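 The calls were made as follows: active = gene knockdowns whose robust z-score for IL-1 alpha signal is at least 2 or at most -2, so actives lie on both sides; inactive = the rest.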
# Assay: Components of the Cytosolic LPS Sensing Pathway: Gene Identification via Genome-wide siRNA Screen
# Details: RAW264.7 macrophages, IL-1a HTRF, actives lie on both sides, screened at 100 nM (by protocol), cells primed 5 h with Pam3CSK4 first
# Text: Non-canonical inflammasome activation by cytosolic LPS is a critical component of the host response to Gram-negative bacterial infection, however we lack a comprehensive understanding of the cellular processes that control this pathway. Here we describe a genome-wide siRNA screen to identify genes regulating the mouse macrophage IL-1 alpha response to cytosolic LPS.
# RAW264.7 cells were maintained in complete DMEM media, comprising DMEM with 4.5 g/L glucose, 10% FBS (Gemini Bio-Products, West Sacramento, CA), 2 mM Glutamine (Lonza) and 20 mM HEPES (Lonza), hereafter complete DMEM.
# The RNAi screen was conducted in 384-well format using the Ambion Silencer Mouse Genome siRNA Library (#4391425), which consists of three unique, nonoverlapping, nonpooled siRNAs for each of 17,000 gene targets. siRNA reagents ([…]) were stamped into 384-well white flat-bottom microplates (Corning, 3570) using a Velocity11 VPrep liquid handling system (Agilent) integrated into a BioCel robotic platform (Agilent) in columns 1-22, leaving columns 23-24 empty for negative (Ambion, Negative control #1) and positive (mouse Casp4) controls, respectively. The median value of each plate's negative control column was used to normalize sample wells, and the positive control was used to assess transfection efficiency and assay performance.
# Lipofectamine RNAiMAX Transfection Reagent ([…]; Invitrogen) was added in […] serum-free, antibiotic-free media to plate wells using a Thermo Scientific Matrix WellMate and Microplate Stacker. Plates were incubated for 45 min at room temperature to allow for the sufficient formation of siRNA-lipid complexes. Cells were seeded at a density of 1x10^4 cells per well in 20 microL media containing 20% (vol/vol) FBS without antibiotics. The final concentration of siRNA in each well was 100 nM. Cells were cultured for 48h at 37 degrees C in 5% CO2 before addition of […] of TLR ligand Pam3CSK4 for 5 hours. The medium was then removed, replaced with […] growth media and cell were transfected with […] of LipidA and TransIT-TKO (Mirus) for 24 hour. At the end of the LipidA treatment, […] of supernatant was transferred to a 384 Greiner Bio-one non-binding low volume plate and […] of IL-1a HTRF reagent (Cisbio, 62MIL1APEH) was added and incubated at room temperature overnight. The plates were read on an EnVision plate reader (PerkinElmer). Cell viability was measured by adding 20ul Cell Titer Glo to the original plate and running a luminescence read on the EnVision. The quantified IL-1a signal for each siRNA gene-targeted well was divided by the median of the negative control wells and multiplied by 100 to achieve a negative control normalized value for each well/siRNA. This normalized value was then used to generate a robust z-score by first taking the log of each value and then by subtracting the median and dividing by the […].
row,Sequence,z-score
1,GGAUUGUUAGCAAAGAAAGTT against Aco1,-0.0776 (inactive)
2,GGUUUCUUCUUCUGUUCAUTT against Ostc,1.13 (inactive)
3,GCGAGAGUGAAAACAUCCATT against Fam78b,0.331 (inactive)
4,GCAAGCUGAGCAUUGAUGATT against Csk,0.0106 (inactive)
5,GGGCAUCAGCAUUUGGUCATT against Med1,0.698 (inactive)
6,CCCUUCUUCGGGUUUUAACTT against Kcna3,3.08 (active)
7,CCUAUGAUUCAGCAAUACUTT against Col17a1,0.677 (inactive)
8,GGAUACAAUCCUUUUGGAUTT against Dnajb1,0.205 (inactive)
9,UGUCAGUGCAGAAUAGCACTT against Olfr658,-1.17 (inactive)
10,CCUAUCAAACUGACUUCAUTT against Castor2,0.309 (inactive)
11,GCUUACCUUGUUCUUAAAGTT against D2hgdh,-1.62 (inactive)
12,GUAUUGUCAUCAUCAUUUCTT against Olfr910,0.115 (inactive)
13,GGUAUGCAUGAACAUAAUGTT against Prl7c1,0.788 (inactive)
14,GGGCACAGACAUGUUUGAGTT against Padi3,-1.35 (inactive)
15,GGACGAUGUAUUGUUAUUGTT against Lrp10,1.49 (inactive)
16,GGAAAUGAGACGAAGGAGGTT against Kpna6,-0.642 (inactive)
17,CCGAAAAGUGUGGCGAGAATT against Arid3c,-0.285 (inactive)
18,GUGAUGUGGCCAUGUCAAUTT against Olfr641,-2.61 (active)
19,CCUGUAGAUUCAAUUAGAGTT against Vkorc1l1,-0.206 (inactive)
20,GCCAAAUUAAGUAUCUUGATT against Lamp2,0.371 (inactive)
21,GCAGGAAGCCCAGUAAAGUTT against Figla,0.44 (inactive)
22,GCAAAGUACCCACCUUUGUTT against Pitpna,2.06 (active)

row,Sequence,z-score
1,CGGAACCUUAUUUAAAACUTT against Sirt5,0.732 (inactive)
2,GGUGGCGGGAGAUGUUUUUTT against Pex6,0.85 (inactive)
3,GGCCAACUUCGAAGAAAAGTT against Mrpl52,0.192 (inactive)
4,GCUAUUCAAUGGACCAGAATT against Olfr490,-2.26 (active)
5,GGAAAGGAUAAAGUAUAUCTT against Aspm,-0.0167 (inactive)
6,GGGCUCGUAAAGAAAGAAGTT against Cep41,-1.15 (inactive)
7,GGCUCUGGAAAAGAACAACTT against Sds,1.52 (inactive)
8,GGCAUUAUCGUGGUUGGCATT against Ntpcr,-1.97 (inactive)
9,GCUGAUUUCAUUGCAUCCGTT against Olfr483,2.12 (active)
10,GCAGAUUUUGACUAAAGGATT against Sbds,-0.747 (inactive)
11,CCCUAACAUUGAGAUGAUUTT against Peg10,-0.369 (inactive)
12,GGAAGAAUCGGAUCAAGAUTT against Dpep2,0.153 (inactive)
13,GGAACUUAUAUCUGCGCCATT against Gprin3,0.868 (inactive)
14,GUUCUCAAGUAUCCCAGGCTT against 1110006O24Rik,-0.661 (inactive)
15,GGAGCUUGCUCAGACUACUTT against Cct8,-0.914 (inactive)
16,GGAAGAAGCCACCAUGUACTT against Pbx4,-1.75 (inactive)
17,CCUCUACGAUGACUGGAUGTT against Sh3bp1,0.227 (inactive)
18,GGAGGUGAUGCAGAUGCUGTT against Gpi1,3.06 (active)
19,GCCAUCUGCUUUAACCUCUTT against Aebp2,0.238 (inactive)
20,CCACCUUAACUGUUGCUUUTT against Mmp2,0.691 (inactive)
21,GCUGGUUAUUCUCUUAUAGTT against Cavin2,1.97 (inactive)
22,GGCGAAAUCUGCUAGAGUATT against Tppp3,2.3 (active)

row,Sequence,z-score
1,GGCAUACUUGUACCGCUAUTT against Mmp9,-0.35 (inactive)
2,CGGCAAGCCCAAAAAGGUCTT against Dlx3,-2.34 (active)
3,CCACAAGCAGUGCUCUUUCTT against Cyp3a13,-2.08 (active)
4,GGUUGAUGGGAAAACAAUATT against Rab11a,-0.6 (inactive)
5,CCUAAUAAGCCAUAUGCAUTT against Alkbh8,-0.449 (inactive)
6,GCGUAUAGGUGAUGUACAGTT against Smad3,2.28 (active)
7,GGAAAUUACUUUGAUACUCTT against Rfx3,1.5 (inactive)
8,GGUGAAAGACACUUGAAUUTT against Cdk2,0.625 (inactive)
9,GGAAGUUCGUGGAAGGCAATT against Pck1,0.188 (inactive)
10,GCCUUCCUGAAUUUAAAGATT against Myo5b,1.33 (inactive)
11,CGGCUUCUCUCUUUACACATT against Fosb,2.51 (active)
12,GCAGUGUAUUGGUAAUCAATT against Olfr630,1.44 (inactive)
13,GCACUCAAGACCUGUAUGATT against Cldn18,0.627 (inactive)
14,GGACCAGCUGGACAAAAGATT against Zbtb18,0.131 (inactive)
15,GGCACAGAGAACAAUACUUTT against Npy5r,-0.128 (inactive)
16,GGCCAUUGGACACAGAAUCTT against Rpl35a,2.28 (active)
17,GCAUAUGACACCGUAUCAGTT against Gprc5d,0.914 (inactive)
18,CGGUACAUCAUUGCUGUCATT against Slc17a8,-2.22 (active)
19,CGAAGGUACUAUGUAUUUUTT against Tbce,-0.12 (inactive)
20,GCCAUUAAGAUCGCUUACUTT against Selenop,-0.432 (inactive)
21,GCGAUUAAGUCUGAAUUGUTT against Cd93,0.425 (inactive)
22,GCGAGAGCUAAAGUAAAAUTT against Egln1,-0.671 (inactive)

row,Sequence,z-score
1,GGAAAGAUGAGACCACCCGTT against Stau1,-0.582 (inactive)
2,GCAUGUUAAGCCUUGUAUATT against Tnpo1,-1.67 (inactive)
3,GGAUACAAUCAUCGCCAUCTT against Olfr101,1.3 (inactive)
4,CCUUAUACCAUAGAGAACATT against Bfar,1.14 (inactive)
5,GAUGGUCCAGAGCGACUUCTT against Pou3f3,2.14 (active)
6,GGGCAUUCAGCAGUUACAGTT against Lrriq4,0.521 (inactive)
7,AAUGCUCAGAAAGAAUAACTT against Sprr2e,-0.31 (inactive)
8,GGGAAGAGAGACGAAAAAATT against Nufip1,1.13 (inactive)
9,CCUGGAGAUUCAGUACGAATT against Krt25,1.55 (inactive)
10,GGUAUUUAUCUGAAUCUGATT against Dennd2c,0.668 (inactive)
11,GCAAAAGACCAUCUGAGUGTT against Adig,0.375 (inactive)
12,GGUACUGAGGUGAGCCUCUTT against Myocd,-2.45 (active)
13,CCCAAGAUCUAAGAGUAUUTT against Rin3,-1.18 (inactive)
14,GGAUGGGAAGGUGAUUGUCTT against Gnb5,1 (inactive)
15,GGCAUUCAGAGCUGAUUCATT against Mia3,0.93 (inactive)
16,GGUUUUAGUAAACUUCCCATT against Fam76b,-0.692 (inactive)
17,GCCUUCGUCUCCAAGUAUATT against Plagl1,-0.305 (inactive)
18,GGUGACUGUCCUGAACUAUTT against Prr5l,1.7 (inactive)
19,GGUGCUUUGUUAUCCAUAATT against Tnfrsf26,-2.72 (active)
20,GCAGAAGAAGAAGGGUUCCTT against Emx1,3.59 (active)
21,GGAAGAGUUGGAGAAAAUUTT against Tex46,2 (inactive)
22,GGAGAAGGAUAGAGAUGGUTT against Phf5a,-1.84 (inactive)

row,Sequence,z-score
1,GGAGCUUGAAAUUGUCAUUTT against Magoh,-3.51 (active)
2,GCGUGGCUGUCAUGUAUUUTT against Olfr231,0.247 (inactive)
3,CGGCACCAGUGUUCUAUUGTT against Ddi2,1.91 (inactive)
4,GGCAACUGCCUUUACCAUATT against Tceanc2,1.67 (inactive)
5,UCAACAGGGCUGAUAUCCCTT against Acsl5,-1.61 (inactive)
6,GGAAAGAGUGUGCAAACUCTT against Ly6d,0.0731 (inactive)
7,GGAGAAGAGGACAGAAGCCTT against Akt1s1,0.757 (inactive)
8,CCCUCUUGAAAUUAGUGUGTT against Dusp14,0.405 (inactive)
9,CGCCUUCAUAAUGUAGUUGTT against Defb37,0.601 (inactive)
10,GGAGGAAAUGAUCACAGCUTT against Ccl20,-2.31 (active)
11,GGCAUGUUUCUUGACUUAATT against Coil,0.122 (inactive)
12,GCCACAAGAUACCAUCAGATT against Bex1,-1.66 (inactive)
13,GCAGAAGUCUCGUAUCCAGTT against Arl6ip4,0.337 (inactive)
14,GGAAGAGGAACAGUUAGCCTT against Zfp553,-0.24 (inactive)
15,UUCUUGACAGCUGGAAGAGTT against Irgc1,0.12 (inactive)
16,GGUUCUAUCUACCUACAGGTT against Igfn1,1.78 (inactive)
17,GGUUUUCUACAGGAGAGACTT against 9430015G10Rik,1.33 (inactive)
18,CGAACUGGUAGAAGUUAUUTT against Csgalnact2,2.07 (active)
19,GCAGAUCAAUGACUAUAGATT against Arhgef11,0.858 (inactive)
